MITF primary: blocks human microphthalmia-associated transcription factor. O75030. AlphaScreen MITF homodimerization, bead proximity signal. inhibition, % at 2.6 µM. hit rate 0.91% among 650,000. AID 1259374; in the data active = inhibition above about 50%;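 also: 0% = vehicle wells with protein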
FBW7 activator: activators of human E3 ligase FBW7; Q969H0; AlphaScreen FBW7–phospho-cyclin E peptide binding, activator screen; normalized activity (activation), % at 26.1 µM; hit rate 0.13% among 650,000; AID 1259310; in the data active = normalized activity above about 1.9%;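 also: purified mutant Fbw7 with reduced substrate affinity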
Target sequence (Q969H0 whole entry, looked up): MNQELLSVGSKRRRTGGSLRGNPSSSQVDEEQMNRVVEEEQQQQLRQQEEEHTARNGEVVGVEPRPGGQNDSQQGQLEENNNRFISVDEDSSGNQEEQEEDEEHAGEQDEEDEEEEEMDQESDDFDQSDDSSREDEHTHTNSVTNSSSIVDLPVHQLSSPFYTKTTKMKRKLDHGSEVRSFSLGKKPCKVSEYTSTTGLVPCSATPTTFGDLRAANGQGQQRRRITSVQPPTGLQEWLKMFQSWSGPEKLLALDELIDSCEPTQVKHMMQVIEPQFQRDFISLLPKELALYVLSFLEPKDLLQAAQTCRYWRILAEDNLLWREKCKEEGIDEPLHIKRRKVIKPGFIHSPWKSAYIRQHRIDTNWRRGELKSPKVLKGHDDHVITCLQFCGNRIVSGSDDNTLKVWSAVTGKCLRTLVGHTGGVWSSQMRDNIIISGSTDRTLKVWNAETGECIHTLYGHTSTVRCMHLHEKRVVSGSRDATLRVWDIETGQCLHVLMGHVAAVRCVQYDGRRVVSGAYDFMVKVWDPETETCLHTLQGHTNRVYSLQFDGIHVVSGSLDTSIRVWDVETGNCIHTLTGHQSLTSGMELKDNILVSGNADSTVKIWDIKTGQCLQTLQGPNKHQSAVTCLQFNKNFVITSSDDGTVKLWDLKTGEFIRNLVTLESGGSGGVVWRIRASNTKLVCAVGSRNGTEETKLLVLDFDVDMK
GPR151 activ: activators of human GPR151 | activation, % at 11.2 µM | PathHunter beta-arrestin GPR151 cells, luminescence | Q8TDV0 | hit rate 1% among 650,000; in the data active = activation above about 4.9%;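 also: 0% = median of compound wells and 100% = cells with positive control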
TEAD-YAP block: TEAD-YAP interaction inhibition; HEK-TIYL cells, TEAD-Gal4/YAP UAS-luciferase luminescence; inhibition, % at 9.12 µM; hit rate 1.4% among 640,000; AID 1259422; in the data active = inhibition above about 32%;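 also: 0% = median of test compound wells and 100% = reference inhibitor wells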
GPR151 confirm: human GPR151 activation, confirmation screen. shares compounds with GPR151 activ. activation, % at 11.2 µM. GPR151 PathHunter beta-arrestin cells, luminescence, 90 min; % of EA-reagent control over plate median. AID 1508609. 6,700 tested, under 10 active;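 active = mean percent activation across replicates above the confirmation screen cutoff of 4.91%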
GPR119 counter: counter-screen for GPR151 activators: effect on human GPR119; shares compounds with GPR151 activ; GPR119 PathHunter beta-arrestin cells, luminescence, 90 min; 0 = compound-well median, 100 = enzyme-acceptor control; activation, % at 11.2 µM; hit rate 0.3% among 6,700; AID 1508611;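 active = mean percent activation in the counterscreen above 29.09%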;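 also: counterscreen on off-target GPR119 to flag nonselective hits from the GPR151 activator screen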
Active calls of the source: *; · = not tested or not shown. The list is not random: actives were taken first. Their share in the collection is about 3.5%.

SMILES | MITF primary | FBW7 activator | GPR151 activ | TEAD-YAP block | GPR151 confirm | GPR119 counter
CCOc1c(Cl)cc(C(=O)O)cc1OC | -23 | 0 | 6.4* | -1 | 1 | 13
Cc1ccc(NC(=O)c2cnc(SCc3cccnc3)n(C)c2=O)cc1C | -7 | 0 | 10.0* | -29 | -1 | -18
C=CCN1C(=O)CS/C1=N\NC(=O)c1ccccc1 | 2 | 0 | 18* | -1 | 1 | 4
COC(=O)c1ccc(C)c(NC(=O)CN(c2ccc(F)cc2)S(C)(=O)=O)c1 | -12 | 0 | 7.1* | 2 | -1 | -5
COc1ccc(CNC(=O)c2noc(C)c2[N+](=O)[O-])cc1 | 8 | 0 | 5.0* | 9 | 0 | 5
COc1cc(C(=O)O/N=C(\N)c2ccc(Br)cc2)cc(OC)c1OC | 13 | 0 | 6.6* | 0 | 0 | -10
CCCCC(=O)c1ccc(-c2ccccc2)cc1 | -9 | 0 | 0 | 1 | · | ·
Nc1sc(-c2ccccc2)cc1C(=O)N/N=C/c1cccs1 | -6 | 0 | 8.4* | 5 | -1 | -5
CCOC(=O)C1=C(C)NC(=S)NC1c1ccc(OC(F)F)cc1 (stereo not drawn) | -3 | 0 | -1 | -4 | · | ·
COc1cccc(CNC(=O)c2cc3ccc(-c4ccncc4)nc3[nH]2)c1 | 4 | 0 | 5.2* | -14 | 0 | 2
COC(=O)N1CCN(Cc2ccc3c(c2)OCO3)CC1 | 2 | 1 | -1 | -8 | · | ·
CCC(=O)Nc1ccc(NC(=O)/C=C/c2cc(Br)ccc2OC)cc1 | -5 | 0 | 9.6* | 7 | 0 | 1
Cc1ccc(-n2cnc3cc(C(=O)NCCc4ccccc4)ccc32)c(C)c1 | -7 | 0 | 5.5* | 6 | 0 | -12
Cc1ccc2onc(CNC(=O)N3CCCC(C)C3)c2c1 (stereo not drawn) | -10 | 0 | 6.9* | -19 | 1 | 0
CCCNC(=O)C1CCN(C(=O)N2CC(C)Oc3ccc(Cl)cc32)CC1 (stereo not drawn) | -3 | 0 | 11* | 6 | 0 | -4
COc1ccc(C2SCC(=O)N2CC(O)c2ccccc2)cc1 (stereo not drawn) | 10 | 0 | 1 | 12 | · | ·
Cc1ccc(NC(=O)/C(=C\c2cccs2)NC(=O)c2ccsc2)cc1 | 6 | 0 | 0 | 3 | · | ·
O=C(CCS(=O)(=O)c1ccc(Br)s1)NC1CCCc2ccccc21 (stereo not drawn) | -4 | 0 | 0 | 7 | · | ·
O=C1Nc2ccccc2Oc2cc([N+](=O)[O-])cc(Oc3ccc(Br)cc3)c21 | 5 | 0 | 11* | 4 | 1 | 1
CC1CCCC(N=C2NS(=O)(=O)c3cc([N+](=O)[O-])ccc32)C1C (stereo not drawn) | 7 | 0 | -1 | -3 | · | ·
Nc1cccc(C(=O)OCC(=O)NC2CCCc3ccccc32)c1 (stereo not drawn) | 4 | 0 | 5.2* | 9 | -1 | -2
O=C(Nc1cc(Cl)ccc1O)C1CC(c2ccccc2O)=NO1 (stereo not drawn) | -4 | 0 | 0 | 2 | · | ·
Cc1cc(Nc2ccc(N3CCOCC3)cc2)nc(NCc2cccnc2)n1 | 2 | 0 | 5.4* | 22 | 1 | -2
COc1ccc(OCc2nc(Cc3ccc([N+](=O)[O-])cc3)no2)cc1 | 10 | 0 | 1 | -2 | · | ·
COC(=O)COc1ccc(NC(=O)Cn2nc(-c3ccc(C)c(S(=O)(=O)N(C)C)c3)c3ccccc3c2=O)cc1 | -19 | 0 | -1 | -7 | · | ·
SMILES | MITF primary | FBW7 activator | GPR151 activ | TEAD-YAP block | GPR151 confirm | GPR119 counter
O=C(Nc1ccc(Cl)cn1)c1ccc(Cl)cc1Cl | 14 | 0 | 7.0* | 15 | 0 | -12
O=C(CN1CCN(CC(=O)Nc2ccc(Cl)c(C(F)(F)F)c2)CC1)Nc1ccc(F)cc1 | 17 | 0 | -1 | 12 | · | ·
CC1CN(CC(=O)NC2CCCc3ccccc32)Cc2ccccc2O1 (stereo not drawn) | 3 | 0 | 0 | -6 | · | ·
O=C(CSCC(=O)Nc1ccccn1)Nc1ccc2ccccc2c1 | 0 | 0 | -1 | -15 | · | ·
CCCC(=O)Nc1ccccc1NC(=O)c1ccc(Br)o1 | 14 | 0 | -1 | 5 | · | ·
Cc1cc(NCc2nc3ccccc3[nH]2)nc(-c2ccc(C(=O)NC3CC3)cc2)n1 | 10 | 0 | 5.1* | -11 | 0 | 2
CCc1c(C)sc(NC(=S)Nc2cnccn2)c1C(=O)OC | 4 | 0 | 5.9* | -9 | -1 | -14
O=C(N/N=C/c1ccc(F)cc1)C(=O)Nc1cccc(Cl)c1 | 10 | 0 | 5.0* | 1 | 1 | 12
O=C(CS(=O)(=O)c1ccccc1)Nc1nc(-c2ccc3ccccc3c2)cs1 | -7 | 0 | 2 | -8 | · | ·
COc1ccc(/C=N/n2c(SC)nnc(C(C)(C)C)c2=O)cc1OC | 5 | 0 | 6.2* | -1 | 0 | 5
Cc1ccc(C(=O)N2CCN(Cc3ccc4c(c3)OCO4)CC2)o1 | 5 | 0 | 10* | 2 | 0 | -12
CCOc1ccccc1NC(=O)CCc1nnc2ccc(N3CCCC3)nn12 | 6 | 0 | 6.7* | 7 | 0 | 1
Cc1c(C(=O)N2CCCC(C)C2)sc2ncn(Cc3ccccc3F)c(=O)c12 (stereo not drawn) | -3 | 0 | -1 | -1 | · | ·
CCCCOc1c(Cl)cc(C(=O)O)cc1OC | 1 | 0 | 0 | 4 | · | ·
Cc1cnc(Nc2nccc3ccccc23)nc1Nc1ccc(N2CCOCC2)cc1 | 3 | 0 | 6.0* | 50* | 0 | -3
O=C(Nc1ccc(I)cc1C(=O)NCc1ccco1)c1ccco1 | 6 | 0 | -1 | 13 | · | ·
C/C=C(\C)CN1CCC(C2(CCC)NC(=O)N(CC3CCCO3)C2=O)CC1 (stereo not drawn) | -8 | 0 | -1 | -6 | · | ·
CC1CC(OC(=O)C(O)c2ccccc2)CC(C)(C)C1 (stereo not drawn) | -9 | 0 | 6.6* | 1 | 1 | -2
O=C(Cn1ncc2ccccc21)NCc1cccc(Br)c1 | -10 | 0 | -1 | -42 | · | ·
COc1ccc(C(CC(=O)O)NC(=O)OC(C)(C)C)cc1 (stereo not drawn) | -11 | 0 | -1 | 8 | · | ·
O=C(Cc1noc2ccccc12)N1CCN(c2ccc(F)cc2)CC1 | 3 | 0 | -1 | 0 | · | ·
CCC(=O)N1c2ccccc2-c2nnc(SC)nc2OC1c1ccccc1Br (stereo not drawn) | 5 | 0 | 1 | 7 | · | ·
COC(=O)c1cc(NC(=O)c2cccs2)c(=O)n2c(=O)c3c(C)c(C)sc3[nH]c12 | 2 | 0 | 0 | -5 | · | ·
O=C(Nc1ccc(S(=O)(=O)Nc2nccs2)cc1)C(c1ccccc1)c1ccccc1 | 9 | 0 | 5.5* | 0 | 0 | 0

Compound activity: PubChem BioAssay, The Scripps Research Institute Molecular Screening Center
